# Laboratory results from ChEMBL document CHEMBL4888484, “Replenishing the malaria drug discovery pipeline: Screening and hit evaluation of the MMV Hit Generation Library 1 (HGL1) against asexual blood stage Plasmodium falciparum ,using a nano luciferase reporter read-out” (2022).
# Among all 150,000 compounds or so, about 540 (0.36%) showed an effect of 50% or more. Only a selection was taken, and strong results are over-represented in it overall.
# System: Plasmodium falciparum
# Assay: Primary screen in NF54 nanoGlo assay, in single point, at 2uM, 72h; a lower Z score goes with more inhibition
# Format: functional, Erythrocyte
# Conditions: timepoint 72 hour
SMILES,% Inhibition,Z score
Cn1nc2c(c1C(=O)NCc1csc(N)n1)CCCC2,5%,-0.77
Cc1nc(CNC(=O)c2nc3ccccc3[nH]c2=O)cs1,5%,-0.75
C=C1C(C)(C)[C@@H]2CC[C@@]1(C(=O)N1CCn3c(C(N)=O)cnc3C1)C2,-14%,2.1
COc1ccc(-c2nn(-c3ccccc3C)cc2CN(C)Cc2nccn2C)cc1F,-8%,1.05
Cc1ccc(C)c(-c2cnn(CC3CC3)c2)c1,0%,0.02
CCN1CCC(N(C)C(=O)Cc2csc(-c3cccnc3)n2)CC1,61%,0.93
O=C(Cn1ncn2nccc2c1=O)Nc1cc(Cl)cc(Cl)c1,-3%,0.43
CCCC(CCC)C(=O)Nc1ccc(O)cc1C(=O)O,40%,-0.25
CCc1nnc2c(S(=O)(=O)N(Cc3cccc(Cl)c3)c3ccccc3)cccn12,-17%,2.2
Cc1nn(C(C)(C)C)c2nc(C3CC3)cc(C(=O)N3CCN(c4ccccc4)CC3)c12,7%,-1.07
O=C(Nc1ccnn1C1CCC1)c1ccc(-c2cn[nH]c2)cn1,-10%,1.42
CC(=O)C(=CNc1ncc(C(F)(F)F)cc1Cl)C(C)=O,-6%,1.17
Cc1ccc(-n2cnc3c2CCN(C(=O)C(=O)Nc2c4c(nn2C)CCCC4)C3)cc1,-13%,1.99
N[C@H]1CC2(CCC2)Oc2ccc(Br)cc21,-4%,0.62
Cc1noc2ncnc(NC[C@](C)(O)c3cccc(F)c3)c12,-7%,1.41
COc1cccc(CN2CC[C@H]3C(=O)NCCCCCCN(Cc4ccncc4)[C@@H]3C2)n1,-5%,0.65
CC(=O)c1cccc(NC(=O)N2CCC3(CCC3)C2)c1,-6%,1.19
O=C(NC1=NN2C(=NC(c3ccc(Cl)cc3)=C[C@H]2c2ccc(F)cc2)N1)c1ccc(Cl)cc1,48%,-9.04
CC(C)(C)OC1CC(NCC(=O)NCC2CC2)C1(C)C (stereo not given),-5%,0.8
CCc1cc(-c2cccc(C(=O)N3C[C@@H]4CC[C@H](C3)C(=O)N4)c2)nc(C)n1,-4%,0.67
O=C(Nc1cccc2cccnc12)c1ccccn1,79%,-8.04
C[C@@H](C(=O)OCc1cccc2cccnc12)N1CCOCC1,-4%,0.63
Cc1cccc(N(CCC#N)C(=O)c2cc3ccccc3c(=O)[nH]2)c1,-18%,1.68
CN(Cc1cccnc1)C(=O)c1csc(NC(=O)c2ccc(Cl)cc2Cl)n1,-12%,1.69
CC[N+](CC)(CC(=O)OC1CC2CCC1(C)C2(C)C)CC(=O)OC1CC2CCC1(C)C2(C)C (stereo not given),77%,-8.45
COc1cccc(OC2CN(C[C@H]3COc4ccccc4O3)C2)c1,3%,-0.59
CC1CCC(O)(CS(=O)(=O)Cc2nccs2)CC1 (stereo not given),-8%,1.13

SMILES,% Inhibition,Z score
CCN1CCOC(C(=O)N2CCCC(COc3ccccc3)C2)C1 (stereo not given),-11%,1.91
C[C@@H](NC(=O)NC1CCc2[nH]cnc2C1)c1ccc(F)cc1 (stereo not given in full),-10%,1.89
O=C(CCC1CCCCC1)NC1CCN(c2cn[nH]c(=O)c2)CC1,-10%,1.05
Cc1ccc(N2CCCC2=O)cc1NC(=O)N1CCC(c2n[nH]cc2C)CC1,-8%,1.78
c1ccc(CC2(c3nc(-c4cnccn4)no3)CCC2)cc1,13%,-2.33
COc1cc2ncc3c(-c4ccccc4)n[nH]c3c2cc1OC,9%,-0.99
Cc1cnccc1NCCNC1CCN(c2ccc(Cl)cc2)CC1,99%,-17.94
CCOc1cc(CNCCCn2ccnc2)ccc1OCc1ccccc1,46%,-2.57
CCOC[C@H]1CCN(C(=O)C2(O)CN(C(=O)OC(C)(C)C)C2)C1,-4%,0.81
Cc1nsc2ncc(C(=O)N3CCC(C)CC3)c(N3CCC(C(=O)Nc4cc(F)ccc4F)CC3)c12,60%,-4.06
NC1CC(c2cc(N3CCCCCCCC3)ncn2)C1 (stereo not given),-23%,2.99
CCOc1ccc(C2c3[nH]c4ccccc4c3C[C@H]3C(=O)N(C4CCCCCCC4)CC(=O)N23)cc1OC (stereo not given in full),12%,-1.52
O=C1CNC(C(=O)N2CCC[C@H]2c2ccncc2)=NN1c1ccccc1,3%,-0.62
CCCCNC(=O)N1CC[C@H](c2ccn[nH]2)C1,-16%,1.68
Cc1ccc(S(=O)(=O)Nc2c(S(=O)(=O)c3ccccc3)c3nc4ccccc4nc3n2CCc2ccccc2)cc1,86%,-14.39
Cc1ccncc1CN(C)C(=O)[C@]1(O)CCc2cc(Br)ccc2C1,-5%,1.08
CC(C)(C)CCCC(=O)NCCn1cnnc1C1CC1,-7%,1.32
Cc1ccc(OS(=O)(=O)c2ccc3c(c2)NC(=O)CO3)c(Br)c1,-5%,0.38
Cn1cnnc1[C@H]1CCCN(S(=O)(=O)N2CCCCC2)C1,-6%,0.88
CCc1noc(-c2cccnc2-n2cnc(C(=O)NCc3ccccc3F)c2)n1,35%,-3.92
Cc1cccc(NC(=O)c2c[nH]c3nc(C)ccc3c2=O)c1,4%,-0.5
CN1CCC(NCC[C@@H](Cc2ccccc2Cl)c2ccc(Cl)cc2)CC1,72%,-14.93
CCn1cc(CN2CC[C@H]3C(=O)NCCCCCCN(Cc4ccncc4)[C@@H]3C2)c(C)n1,2%,-0.2
CC(C)c1noc(CN2CC[C@H](NC(=O)c3ccccn3)[C@@H](O)C2)n1,-2%,0.42
CC1CCCN(C(=O)C2CCC2)C1CN (stereo not given),-3%,0.43
Clc1cccc(OC2CN(C[C@@H]3CCCN4CCCC[C@H]34)C2)c1,3%,-0.42
COc1ccc(-c2cc(C(F)(F)F)nc(-n3nc(-c4cccc(C)c4)c(C)c3-c3cccc(C)c3)n2)cc1,-7%,1.42

SMILES,% Inhibition,Z score
Clc1ccc(COc2ccc(Cl)cc2CNCCCn2ccnc2)c(Cl)c1,94%,-11.1
CC(COC1CCOC1)NC(=O)C1CCC(=O)C(C)C1 (stereo not given),-1%,0.21
Cc1nc(NC(=O)NCCn2ncnn2)sc1C,31%,-4.22
O=C(Cc1ccc(Cl)cc1)Nc1cnc(-n2ccnc2)nc1,4%,-0.61
Cc1ccc(Oc2nc(N3CCOCC3)nc3c2CN(S(=O)(=O)c2cccc(Cl)c2)CC3)cc1,8%,-1.2
O=C(NCC1CCOCC1)c1ccc(-c2ccc(C(F)(F)F)cn2)cc1,1%,-0.21
CC(C)(C)OC(=O)N1CC2CC1C2C(=O)NCC1CCCO1 (stereo not given),14%,-1.67
CCN1CCN(c2ccc(C(=O)Nc3cccc(-c4ccc5c(c4)CCO5)c3)cc2F)CC1,18%,-2.82
Cc1ccccc1OC[C@@H](O)CN(C(C)C)C(C)C,-2%,0.31
CCn1ccc(C(=O)N[C@H]2CCOC[C@@H]2OC)n1,-7%,0.83
CN(Cc1ncc(-c2ccccc2)o1)c1ccccc1,-6%,0.5
Cc1cnccc1NCCNCc1cccc(O)c1Cl,88%,-13.09
C[C@H](NCC1(c2c(F)cccc2F)CC1)c1cnn(C)c1,-3%,0.45
C[C@@H](C1CC1)N(C1CC1)S(=O)(=O)c1cccc2c1N=S=N2,38%,-0.53
CCc1cnc(C)nc1N1CCC(N2CC(n3nc(C)cc3C)C2)CC1,6%,-1.11
Cc1cc(C)nc(-c2cccc(C(=O)NC[C@H]3CCOC3)c2)n1,-2%,0.19
Cc1ccc(C(=O)N2CCCC(C(=O)N3CCCC(c4nnc5ccccn45)C3)C2)cc1 (stereo not given),-7%,1.13
Cc1cc(N2C[C@H]3CC[C@@H](C2)[C@H]3N(C)C)nc(Nc2cccc(O)c2)n1,77%,-8.01
N[C@H]1CCOc2ccc(Br)cc2C1=O,-8%,1.05
O=C(COc1ccc(Br)cc1)Nc1ccc2c(c1)OCCCO2,-9%,0.79
CC1=C(C(=O)N2C[C@H]3CC=CC[C@H]3C2)C(C)NC(=O)N1 (stereo not given in full),-13%,2.39
COc1ccc(-c2c[n+](-c3ccc(Cl)cc3)c3n2CCCCC3)cc1,64%,-6.22
COc1ccc(CNC/C=C/c2ccccc2)cc1,-20%,2.3
COc1cc(C)c(S(=O)(=O)N2CCc3cc4ccccc4nc32)cc1C,-10%,1.11
CCC1=Nc2ccccc2N=C(NC(=O)C(C)C)[C@H]1c1ccc(F)cc1,64%,-2.85
CCCCN(CC)CCNC(=O)C1CCN(C2=NS(=O)(=O)C(c3ccc(OC)cc3)=C2C)CC1,57%,-3.61
